Screens (PubChem BioAssay)
AHR activator: AHR activators, primary screen, cell-based, luminescence, luciferase reporter, human; 320,000 tested, 2.5% active; AID 2796, 2010; activation, % at 5 µM; AHR-responsive luciferase reporter cells; Aryl hydrocarbon receptor (Homo sapiens), P35869; in the data active means activation above about 47%;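 further: 0% = vehicle wells and 100% = reference agonist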
NR0B1 inh: DAX1 (NR0B1) inhibitors, primary screen, cell-based, HEK293, Gal4-DAX1, luciferase luminescence. Nuclear receptor subfamily 0 group B member 1 (Homo sapiens), P51843. AID 504766, 2011. 340,000 tested, 0.99% active. HEK293 Gal4-DAX1 luciferase reporter. inhibition, % at 6.75 µM;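 active means inhibition above the mean over all tested compounds plus 3 SD, cut at about 4.2% in these data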;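 further: 0% = DAX1-transfected cells with DMSO and 100% = empty-vector control cells with DMSO; inhibition shows as a rise in luminescence from relieved DAX1 repression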
HSF1 activator: HSF-1 activators, primary screen, NIH3T3-HGL cells, MG132 stress, luminescence, single point. AID 504408, 2011. activation, % at 9 µM. 300,000 tested, 1.7% active. NIH3T3-HGL HSF-1 luciferase reporter, 8 h; 100% = twice DMSO control signal;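 active means mean replicate activation of at least 50% with a set share of replicates each reaching 50%; inconclusive means only one of those two conditions met; inactive means mean below 50% and too few replicates reaching it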;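 further: 0% = median of the neutral control wells and 100% = twice that signal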
GAA850 FXN act: FXN promoter activators, primary screen, cell-based, luciferase luminescence, HEK293 lucGAA850; HEK293 lucGAA850 FXN promoter luciferase reporter, 24 h; percent of 10 µM SAHA response; activation, % at 6 µM; 360,000 tested, 0.56% active;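 active means activation above the average of all compounds screened plus 3 SD, cutoff fixed separately per campaign, cut at about 7.5% in these data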;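 further: 0% = DMSO wells and 100% = 10 µM SAHA wells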
HSF1 inh: HSF1 inhibitors in luciferase reporter cells, primary screen, cell-based, NIH3T3, luminescence; NIH3T3-HGL HSE-luciferase, MG132-induced, luminescence 8 h; stronger effect = lower value; activity change, negative = inhibition, % at 7.5 µM (by protocol); 300,000 tested, 0.77% active;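 active means more than half of replicate wells show activity change below -50%, luminescence cut by over half; inconclusive means some wells, but at most half, below -50%; inactive means no replicate well below -50%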;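 further: luciferase reports HSF-1 transcriptional activity via heat shock element; 0% = median of DMSO wells and -100% = zero luminescence signal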
AHR act confirm: AHR activators, confirmation, cell-based, luminescence, luciferase reporter, human; 2,300 tested, 87% active; human cells, AHR-responsive luciferase reporter; shares compounds with AHR activator; AID 2845, 2010; activation, % at 9 µM; in the data active means activation above about 49%;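 further: HepG2 hepatoma cells carrying a DRE-driven firefly luciferase reporter; 0% = vehicle wells and 100% = reference agonist wells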
PXR counter: human PXR activators, counter-screen for AHR activator project, cell-based, luciferase luminescence | shares compounds with AHR activator | cell-based PXR reporter | activation, % at 11.6 µM | 2,300 tested, 88% active | AID 434939, 2010; in the data active means activation above about 11%;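 further: human hepatoma DPX-2 cells expressing full-length human PXR; 0% = DMSO and 100% = reference agonist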
Target sequence (O75469 whole entry, looked up): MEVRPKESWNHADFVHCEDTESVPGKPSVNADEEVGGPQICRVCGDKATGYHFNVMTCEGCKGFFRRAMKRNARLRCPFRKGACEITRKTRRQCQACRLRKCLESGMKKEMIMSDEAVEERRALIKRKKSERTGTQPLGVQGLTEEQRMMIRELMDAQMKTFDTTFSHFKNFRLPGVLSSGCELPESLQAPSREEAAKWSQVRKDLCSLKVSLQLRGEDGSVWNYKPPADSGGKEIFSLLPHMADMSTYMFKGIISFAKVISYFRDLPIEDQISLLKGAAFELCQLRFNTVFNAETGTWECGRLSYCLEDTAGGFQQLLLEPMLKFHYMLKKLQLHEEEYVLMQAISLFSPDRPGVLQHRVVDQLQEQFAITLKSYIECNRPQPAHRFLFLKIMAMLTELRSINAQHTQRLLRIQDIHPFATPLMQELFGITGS
An asterisk follows results filed as active. In the library only some 5.4% were active in any assay of this set; here they are far more common.

For O=C(Nc1ccc(F)cc1)c1ccc2nc[nH]c2c1 the results were AHR activator 147*, NR0B1 inh 1, HSF1 activator -16, GAA850 FXN act 4, HSF1 inh 7, AHR act confirm 136* and PXR counter 14*.
`S=c1nc2ccccc2c2nc(-c3ccccc3Br)[nH]n12` gave AHR activator 123*, NR0B1 inh 0, HSF1 activator 15, GAA850 FXN act 1, HSF1 inh 6, AHR act confirm 130* and PXR counter 38*.
`Nc1nc2ccc(C(=O)Nc3ccccc3)cc2s1` gave AHR activator 100*, NR0B1 inh 3, HSF1 activator 40, GAA850 FXN act 5, HSF1 inh 10, AHR act confirm 137* and PXR counter 48*.
Screening Brc1ccc(-c2csc(Nc3nc(-c4ccc(Br)cc4)cs3)n2)cc1 returned AHR activator 85*, NR0B1 inh -1, HSF1 activator -2, GAA850 FXN act 1, HSF1 inh 8, AHR act confirm 116* and PXR counter 17*.
Screening CC(C)(C)C1CCC(=NNC(=O)CC(=O)NCc2ccccc2)CC1 (stereo unspecified) returned AHR activator 3, NR0B1 inh -1, HSF1 activator 20, GAA850 FXN act 2 and HSF1 inh 3.
For Cc1cc(C)nc(N/N=C/c2ccccc2OCc2cccc(Br)c2)n1 the results were AHR activator 15, NR0B1 inh 0, HSF1 activator 7, GAA850 FXN act -2 and HSF1 inh 5.
Cn1c(C(=O)NN)cc2cc(Oc3ccccc3)ccc21 was read as AHR activator 3, NR0B1 inh 0, HSF1 activator 3, GAA850 FXN act 1 and HSF1 inh -4.
For CCOC(=O)c1c(NC(=O)COC(=O)c2ccccn2)sc(C(=O)N(C)C)c1C the results were AHR activator 13, NR0B1 inh 0, HSF1 activator -1, GAA850 FXN act 1 and HSF1 inh -9.
`Cc1ccc(S(=O)(=O)N2CCOCC2)cc1NC(=O)CSc1nnc(C2CC2)n1C1CC1` gave AHR activator 1, NR0B1 inh 0 and GAA850 FXN act 0.
Screening COc1ccc(C(=O)CSc2ccc3nnc(-c4cccnc4)n3n2)cc1 returned AHR activator 83*, NR0B1 inh 0, HSF1 activator -21, GAA850 FXN act 0, HSF1 inh -4, AHR act confirm 74* and PXR counter 11*.
Screening O=C(Nc1ccc(Cl)cc1F)c1ccc2c(c1)C(=O)N(Cc1ccncc1)C2=O returned AHR activator 99*, GAA850 FXN act 0, AHR act confirm 94* and PXR counter 11*.
`S=C(NCc1ccco1)Nc1ccc(Br)cn1` gave AHR activator 81*, NR0B1 inh 1, HSF1 activator 24, GAA850 FXN act 1, HSF1 inh 10, AHR act confirm 59* and PXR counter 17*.
Screening COc1c2ccoc2c(OC[C@@H](O)C(C)(C)OC)c2oc(=O)ccc12 returned AHR activator 102*, NR0B1 inh 0, HSF1 activator -10, GAA850 FXN act 0, HSF1 inh -1, AHR act confirm 69* and PXR counter 80*.
For CN(CC(=O)Nc1ccc(F)cc1)C(=O)CN1C(=O)c2cccc([N+](=O)[O-])c2C1=O the results were AHR activator 1, NR0B1 inh 0 and GAA850 FXN act 1.
Screening Cc1ccc(S(=O)(=O)N2CC3(O)CN(C(=O)OC(C)C)N(C(=O)OC(C)C)CC3(OC(=O)NCc3ccccc3F)C2)cc1 (stereo unspecified) returned NR0B1 inh 1 and GAA850 FXN act -7.
For O=C(Nc1cccc(C(=O)Nc2ccc(Br)cc2)c1)c1ccccc1 the results were AHR activator 89*, NR0B1 inh 0, HSF1 activator 9, GAA850 FXN act 2, HSF1 inh 4, AHR act confirm 33 and PXR counter 22*.
`Cc1nnc(SC(C)C(=O)NC2CCCCC2)[nH]c1=O` (stereo unspecified) gave NR0B1 inh 0 and GAA850 FXN act 2.
`CCc1cc2c3c(c1)C1(C(=O)N3C(C)(C)C=C2C)C(C#N)=C(N)Oc2[nH]c(=O)[nH]c(=O)c21` (stereo unspecified) gave AHR activator -2, NR0B1 inh 0, HSF1 activator -22, GAA850 FXN act 0 and HSF1 inh -15.
For COc1ccc(/C=C(\NC(=O)c2ccc(C)cc2)C(=O)N2CCCCC2)cc1 the results were AHR activator 0, NR0B1 inh -2, HSF1 activator -4, GAA850 FXN act 1 and HSF1 inh -5.
For Cn1c(=O)n(CCc2ccccc2)c(=O)c2c1ncn2Cc1ccccc1 the results were AHR activator 81*, NR0B1 inh 0, HSF1 activator 1, GAA850 FXN act -2, HSF1 inh 11, AHR act confirm 95* and PXR counter 28*.
`O=C(CSc1nc2c(c(=O)[nH]1)CCC2)Nc1cccc(F)c1` gave AHR activator 1, NR0B1 inh 0, HSF1 activator 32, GAA850 FXN act 1 and HSF1 inh 9.
`O=C(NNC(=O)C1CCN(c2ncccn2)CC1)c1ccncc1` gave AHR activator 2, NR0B1 inh 0, HSF1 activator -9, GAA850 FXN act 2 and HSF1 inh -5.
CCOc1ccc(N=NC2C(=O)N(C(N)=S)N=C2C)cc1 (stereo unspecified) was read as AHR activator 118*, NR0B1 inh 4, HSF1 activator 30, GAA850 FXN act 2, HSF1 inh 25, AHR act confirm 124* and PXR counter 22*.
For O=C(N/N=C/c1cccs1)c1ccc2c(c1)OCO2 the results were AHR activator 36, NR0B1 inh 1, HSF1 activator 26, GAA850 FXN act 2 and HSF1 inh 16.
Screening CC(C)CN(C(=O)COC(=O)CCc1nc2ccccc2s1)c1c(N)n(Cc2ccccc2)c(=O)[nH]c1=O returned AHR activator 1, NR0B1 inh 1, HSF1 activator 23, GAA850 FXN act -1 and HSF1 inh 6.
Screening CC1CCN(c2ccc(NC(=S)NC(=O)c3ccc(-c4cccc([N+](=O)[O-])c4)o3)cc2)CC1 returned AHR activator 82*, NR0B1 inh 0, HSF1 activator 21, GAA850 FXN act 3, HSF1 inh 8, AHR act confirm 27 and PXR counter 15*.
`Cc1ccc(OCCn2cc(/C=C/C(=O)O)c3ccccc32)cc1` gave NR0B1 inh 2, HSF1 activator 0, GAA850 FXN act -1 and HSF1 inh 0.
